Inconclusive results are not listed. Values without a mark were called inactive. Calls follow the shape of the dose curve; as a rule, active = well fitted inhibition curve with a large enough effect; inconclusive = small, poorly fitted or top-dose-only effect; inactive = no such curve, though single readings can be large or run the other way.
Assay: qHTS assay for measurement of the activity of small molecule inhibitors on Zika virus induced Caspase-3 activity in human iPSC derived neural progenitor cells (hNPCs) (AID 1224857); also: % of control where 0% means no effect; nearly all actives have a fitted effect of over 65% in size
Details: hNPCs ZIKV-induced caspase-3/7, Caspase-Glo luminescence, 6 h; series mostly up to 45.7 µM; activity change, negative = inhibition: at the top concentration
Excerpt: National Center for Advancing Translational Sciences [NCATS]
Johns Hopkins University School of Medicine
Increase in the Caspase-3 activity indicates an activation of apoptosis cell death pathway caused by Zika virus infection in certain types of neuronal cells including human neural progenitor cells (hNPCs), astrocytes, and astrocytoma cell line (SNB-19). This cell-based caspase-3 activity assay measures the increased caspase-3 activity in the human iPSC derived neural progenitor cells (hNPCs) after a 6-hour Zika virus infection with a luminescence readout. A decrease in the luminescence signal in this assay by small molecule treatment indicates an inhibitory effect of that small molecule on the Zika virus induced caspase-3 activity that may correlate with its effect on reduction of Zika virus caused cell death.
The medium for hNPCs consists of DMEM/F12, N2 supplement (ThermoFisher, Cat.# 17502048), NEAA (ThermoFisher, Cat. # 11140050), 2 ug/ml heparin, 2 uM cyclopamine, and B27 (ThermoFisher, Cat. # 17504044). A Caspase-Glo 3/7 assay kit (catalog number G8092; Promega, Madison, WI) was used to detect caspase-3 activity induced by Zika virus infection in human cells. The reagent mixture was reconstituted as described in the protocol from the manufacturer. Polystyrene tissue culture treated and PDL coated white plates were obtained from Greiner Bio-One (Monroe, NC). Cells were seeded in 384- or 1536-well assay plates and cultured at 37 C with 5% CO2 for 16 to 20 hours. The typical cell seeding density in the 1536-well plate assay is 350 cells/well in 3 ul medium for hNPCs in tissue culture treated plates. Compounds were added to cells and incubated for one hour before addition of ZIKV solution to cells (2 FFU/cell). After incubation at 37 C with 5% CO2 for 6 hours, the reagent mixture of Caspase-Glo 3/7 assay kit was added to each well, followed by incubation at room temperature for 30 minutes. The luminescence intensity of the assay plates was measured using a ViewLux plate reader (PerkinElmer). Data were normalized by using the cell-containing wells without ZIKV as a negative control (0% induction of caspase 3/7 activity) and wells containing ZIKV infected cells (Caspase-3 activity induced) as a positive control (100% induction of caspase 3 activity). The percentage inhibitions of the increased Caspase-3 activity by small molecule inhibitors were then calculated.

SMILES | activity change, negative = inhibition
NC(CCCCCP(=O)(O)O)C(=O)O (stereo not given) | -13.7%
CCCN1CCc2cccc3c2[C@H]1Cc1ccc(O)c(O)c1-3 | -7.05%
Cc1o[nH]c(=O)c1CC(N)C(=O)O (stereo not given) | -8.38%
O=[N+]([O-])c1cc(O)c(O)c([N+](=O)[O-])c1 | 0.656%
CC(C)(C)c1o[nH]c(=O)c1CC(N)C(=O)O (stereo not given) | 2.17%
C[N+](C)(C)CCOC(=O)CBr | 0.236%
CC(N)Cc1c[nH]c2ccc(OCc3cccs3)cc12 (stereo not given) | 8.03%
c1ccc2c(N3CCNCC3)cccc2c1 | 19.6%
N[C@@]1(C(=O)O)CC[C@@H](C(=O)O)C1 | 7.43%
NNC(=O)c1ccc(O)cc1 | -17.7%
Ic1ccccc1CNC1C2CCN(CC2)C1C(c1ccccc1)c1ccccc1 (stereo not given) | -7.25%
NCCc1c[nH]c2ccc(C(N)=O)cc12 | -1.21%
NNC(N)=O | 0.809%
Cc1[nH]c2ccc(O)cc2c1CCN | 2.33%
C[N+]1(C)CCC(OC(=O)C(c2ccccc2)c2ccccc2)CC1 | -11.3%
O=S1(=O)N(CCN2CC=C(c3c[nH]c4cc(F)ccc34)CC2)c2cccc3c2N1CCC3 | 62%
O=[N+]([O-])c1ccc2nc(N3CCNCC3)ccc2c1 | -3.42%
NC(C(=O)O)c1cc(=O)[nH]o1 (stereo not given) | -29.7%
c1ccc2cc(CC3=NCCN3)ccc2c1 | -0.441%
C[C@H](Cc1ccc2c(c1)OC(C(=O)O)(C(=O)O)O2)NC[C@H](O)c1cccc(Cl)c1 | -8.8%

SMILES | activity change, negative = inhibition
CCCN1CCc2cc(O)cc3c2[C@H]1Cc1ccc(O)c(O)c1-3 | -3.33%
CC(C)NP(=O)(NC(C)C)OP(=O)(NC(C)C)NC(C)C | -2.08%
C[C@H](N)CN1CCc2ccc(Br)cc21 | -6.96%
NC(=O)c1ccc(OCC(O)CN2CC=C(c3ccc(F)cc3)CC2)cc1 (stereo not given) | -2.99%
O=[N+]([O-])/C=C/c1ccc2c(c1)OCO2 | -7.23%
CN(C(=O)Cc1ccc(Cl)c(Cl)c1)C(CN1CCCC1)c1cccc(OCC(=O)O)c1 (stereo not given) | 0.121%
CN1CCC(c2c[nH]c3ccc(O)cc23)CC1 | 1.39%
CN1CCc2cc(O)cc3c2[C@H]1Cc1ccc(O)c(O)c1-3 | 14.1%
C=CCN1CCC23c4c5ccc(O)c4O[C@H]2C(=O)CC[C@@]3(O)C1C5 (stereo not given in full) | 2.12%
C[C@H]1C2Cc3ccc(O)cc3[C@@]1(C)CCN2CC1CC1 | 1.42%
c1ccc2c(c1)[I+]c1ccccc1-2 | 58%
O=P(O)(O)C(Cl)(Cl)P(=O)(O)O | -11.9%
COC(=O)N1CCN(C(=O)Cc2ccc(Cl)c(Cl)c2)C(CN2CCCC2)C1 (stereo not given) | -8.77%
CC(N)c1cccc(Cl)c1Cl (stereo not given) | 6.18%
CCS(=O)(=O)Nc1cccc(C(=C2CCCCC2)c2cnc[nH]2)c1 | 11.4%
CCCCCCCCCCCCCC(=O)O[C@@H]1[C@@H](C)[C@@]2(O)[C@@H](C=C(CO)C[C@@]3(O)C(=O)C(C)=C[C@@H]23)C2C(C)(C)[C@@]21OC(C)=O (stereo not given in full) | -2.46%
O=C1C=CC(=O)C=C1 | 18%
CO[C@H]1CC=C2CCN3CCC4=C(CC(=O)OC4)[C@]23C1 | -16.6%
NCC(CP(=O)(O)O)c1ccc(Cl)cc1 (stereo not given) | -5.7%
CCCC[N+]1(C)C2CC(OC(=O)[C@H](CO)c3ccccc3)CC1C1OC12 (stereo not given in full) | -4.02%
